According to PubChem BioAssay AID602140 (NMMLSC, 2011):
Several values for one entry are separate records, joined by “and”; a condition that tells them apart may be missing. Equal values may be shown once. The list shows a part of the results. Activity calls are given as the source filed them. The rule behind the calls is not given here.

Test system: Botulinum neurotoxin type F light chain protease (Clostridium botulinum)
Test: BoNT/F light chain protease inhibitors, confirmation, biochemical, flow cytometry, cherry pick 1 (AID 602140)
Details: multiplex microsphere protease cleavage assay, at 10 µM, active compounds read high

Row | SMILES | inhibition
1 | CCCN1C2CCCC1CC(NC(=O)c1cccc(OC)c1)C2 (configuration not stated) | 0.9% (inactive)
2 | O=C(CN1CCCCCC1)Nc1c(Cl)cc(Cl)cc1Cl | -7.6% (inactive)
3 | CC(C)Cc1nnc(NC(=O)CCC(=O)Nc2ccc3cn[nH]c3c2)s1 | -1.9% (inactive)
4 | OC(c1ccc(Cl)cc1)C(CN1CCOCC1)c1ccccc1 (configuration not stated) | 3.4% (inactive)
5 | O=S(=O)(NC1CCCCC1N1CCC(O)CC1)c1ccc(Cl)cc1 (configuration not stated) | 2.2% (inactive)
6 | O=C(O)c1cc(S(=O)(=O)NC2CCCc3ccccc32)ccc1O (configuration not stated) | -1.4% (inactive)
7 | CCOCC(=O)NCc1ccc2c(c1)cc(C)n2C | -12.1% (inactive)
8 | COCCn1nnnc1C(c1cc2ccc(OC)cc2[nH]c1=O)N1CCc2ccccc2C1 (configuration not stated) | -9.6% (inactive)
9 | COc1ccccc1CNC(=O)C1Cc2ccccc2C(=O)O1 (configuration not stated) | -1.3% (inactive)
10 | COc1ccc(C2CC(c3cccs3)=NN2c2nc(C)c(C(C)=O)s2)cc1OC (configuration not stated) | -1.7% (inactive) and 7.1% (inactive)
11 | Cc1cc(S(=O)(=O)NC2CCCC2)ccc1-n1cnnn1 | 3.7% (inactive)
12 | CC(=O)c1cccc(NC(=O)N2CCCC2C(=O)NCCc2ccccc2)c1 (configuration not stated) | 0% (inactive)
13 | COc1ccc(NS(=O)(=O)c2cc(C(=O)Nc3ccccc3C(=O)O)ccc2C)cc1 | -0.5% (inactive)
14 | CN1CCN(c2ccc(NC(=O)c3ccccc3)cc2)CC1 | 1.4% (inactive)
15 | COc1cc(C(=O)NCc2ccc3c(c2)cc(C)n3C)cc(OC)c1OC | -4.7% (inactive)
16 | Cc1c(NC(=O)c2cccnc2)c(=O)n(-c2ccccc2)n1C | 2.7% (inactive)
17 | CCCSc1nc2sc3c(c2c(=O)n1-c1ccc(OC)cc1)CCN(C)C3 | 5.3% (inactive)
18 | Cc1ccccc1NC(=O)c1cc(S(=O)(=O)Nc2cccc(C(=O)O)c2)ccc1Cl | -1.9% (inactive)
19 | Clc1ccc(-c2ncc3ccccn23)c(Cl)c1 | -4.7% (inactive)
20 | Cc1onc(-c2ccccc2Cl)c1C(=O)NCCn1ccc2ccccc21 | -5.2% (inactive)
21 | Cc1ccc(C(=O)COc2cccc(NC(=O)c3ccco3)c2)cc1 | -7.2% (inactive)
22 | Brc1ccc2ncnc(NCc3cccnc3)c2c1 | -1.4% (inactive)
